Consider one sequence from PMC7862700, “An all-to-all approach to the identification of sequence-specific readers for epigenetic DNA modifications on cytosine”.

Experiment in all cases: DAPPL (digital affinity profiling via proximity ligation, sequencing); 10 mM Tris-HCl pH 7.5, 50 mM NaCl, 1 mM DTT, 4% glycerol, room temperature, 30 min; GST-TFs on glutathione beads, 16-mer random dsDNA library, 0.1% formaldehyde crosslink after washing; high values mean tight binding
Holding throughout (details): protein: recombinant; tags: N-terminal GST; dsDNA, one strand shown

For test [1], the target named is T1, ELK1 (Homo sapiens, UniProt P19419 1-428).
T1 sequence: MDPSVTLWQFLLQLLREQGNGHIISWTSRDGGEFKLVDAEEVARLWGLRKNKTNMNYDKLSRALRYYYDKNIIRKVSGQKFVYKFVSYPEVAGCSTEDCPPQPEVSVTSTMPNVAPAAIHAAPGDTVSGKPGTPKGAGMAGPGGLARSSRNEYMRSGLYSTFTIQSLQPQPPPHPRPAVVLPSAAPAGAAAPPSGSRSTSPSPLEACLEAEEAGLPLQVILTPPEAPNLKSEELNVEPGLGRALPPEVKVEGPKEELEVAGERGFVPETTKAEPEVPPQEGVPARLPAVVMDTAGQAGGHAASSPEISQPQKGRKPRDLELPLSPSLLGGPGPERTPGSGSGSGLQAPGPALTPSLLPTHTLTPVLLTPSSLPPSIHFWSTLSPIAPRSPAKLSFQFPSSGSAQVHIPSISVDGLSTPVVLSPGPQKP
The procedure, abridged:
(§1)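 GST fusions of human transcription factors were expressed in yeast and captured with glutathione beads. Once given DNA barcodes and pooled alongside a tag-only sample, they were incubated for 30 min at room temperature with 200 nmole of a random double-stranded 16-mer DNA library in Tris/NaCl/DTT/glycerol buffer, then washed, crosslinked (0.1% formaldehyde), proximity-ligated, PCR-amplified and sequenced on an Illumina NextSeq500. The binding signal of each hexamer is its read frequency for a factor divided by its frequency for the tag-only sample.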

The target in test [2] is T2, GABPA (Homo sapiens, UniProt Q06546 1-454).
T2 sequence: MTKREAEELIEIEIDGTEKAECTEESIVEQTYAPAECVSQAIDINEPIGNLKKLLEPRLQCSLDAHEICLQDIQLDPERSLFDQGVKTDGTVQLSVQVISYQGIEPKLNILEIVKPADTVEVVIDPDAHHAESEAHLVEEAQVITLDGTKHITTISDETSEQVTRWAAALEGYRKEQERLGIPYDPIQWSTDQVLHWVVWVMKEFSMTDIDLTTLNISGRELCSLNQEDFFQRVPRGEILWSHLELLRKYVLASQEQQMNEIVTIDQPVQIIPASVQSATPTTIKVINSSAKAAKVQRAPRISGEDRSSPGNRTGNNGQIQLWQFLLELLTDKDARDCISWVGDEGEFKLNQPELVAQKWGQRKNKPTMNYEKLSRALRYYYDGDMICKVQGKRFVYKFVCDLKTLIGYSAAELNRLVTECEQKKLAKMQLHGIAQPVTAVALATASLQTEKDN
The method, boiled down: as §1

In test [3] the target is T3, ERG (Homo sapiens, UniProt P11308 1-479).
T3 sequence: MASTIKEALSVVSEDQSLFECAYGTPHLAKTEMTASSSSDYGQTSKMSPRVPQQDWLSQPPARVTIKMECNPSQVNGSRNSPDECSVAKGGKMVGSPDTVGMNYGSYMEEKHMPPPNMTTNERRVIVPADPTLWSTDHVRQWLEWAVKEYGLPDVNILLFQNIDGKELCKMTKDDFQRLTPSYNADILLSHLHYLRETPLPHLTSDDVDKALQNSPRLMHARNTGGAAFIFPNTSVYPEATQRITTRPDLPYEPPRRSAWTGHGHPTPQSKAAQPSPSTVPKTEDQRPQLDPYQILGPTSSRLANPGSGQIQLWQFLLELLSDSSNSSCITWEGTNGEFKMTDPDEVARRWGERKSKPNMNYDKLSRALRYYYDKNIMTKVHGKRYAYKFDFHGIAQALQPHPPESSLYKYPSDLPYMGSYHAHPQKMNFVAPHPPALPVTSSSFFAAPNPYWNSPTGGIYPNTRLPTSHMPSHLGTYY
The method, boiled down:
as §1

The target in test [4] is ELF1 (Homo sapiens, UniProt P32519 1-619). The procedure, abridged:
as §1

Test [5] addresses T4, EHF (Homo sapiens, UniProt Q9NZC4 1-300).
T4 sequence: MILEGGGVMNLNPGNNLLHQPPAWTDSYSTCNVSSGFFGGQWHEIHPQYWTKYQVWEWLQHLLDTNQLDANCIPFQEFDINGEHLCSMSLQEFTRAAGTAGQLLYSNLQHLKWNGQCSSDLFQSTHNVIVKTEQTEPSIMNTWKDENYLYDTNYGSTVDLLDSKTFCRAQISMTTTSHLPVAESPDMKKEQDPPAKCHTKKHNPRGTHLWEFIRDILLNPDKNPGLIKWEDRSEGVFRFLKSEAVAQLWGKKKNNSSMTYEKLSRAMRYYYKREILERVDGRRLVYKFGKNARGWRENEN
The method, boiled down:
as §1

Test [6] concerns the target SPI1 (Homo sapiens, UniProt P17947 1-270). The method, boiled down: as §1
Test [7] addresses SPIB (Homo sapiens, UniProt Q01892 1-262). The procedure, abridged: as §1
Test [8] deals with T5, FEV (Homo sapiens, UniProt Q99581 1-238).
T5 sequence: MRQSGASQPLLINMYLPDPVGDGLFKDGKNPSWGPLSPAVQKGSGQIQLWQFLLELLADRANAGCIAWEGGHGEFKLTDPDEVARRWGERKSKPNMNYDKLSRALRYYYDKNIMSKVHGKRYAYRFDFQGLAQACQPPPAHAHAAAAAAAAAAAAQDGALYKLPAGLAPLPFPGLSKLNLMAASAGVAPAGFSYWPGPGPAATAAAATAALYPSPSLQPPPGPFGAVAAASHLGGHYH
The method, boiled down: as §1

For test [9], the target named is ETV5 (Homo sapiens, UniProt P41161 1-510). The method, boiled down: as §1
ETV5, sequence (P41161 whole entry): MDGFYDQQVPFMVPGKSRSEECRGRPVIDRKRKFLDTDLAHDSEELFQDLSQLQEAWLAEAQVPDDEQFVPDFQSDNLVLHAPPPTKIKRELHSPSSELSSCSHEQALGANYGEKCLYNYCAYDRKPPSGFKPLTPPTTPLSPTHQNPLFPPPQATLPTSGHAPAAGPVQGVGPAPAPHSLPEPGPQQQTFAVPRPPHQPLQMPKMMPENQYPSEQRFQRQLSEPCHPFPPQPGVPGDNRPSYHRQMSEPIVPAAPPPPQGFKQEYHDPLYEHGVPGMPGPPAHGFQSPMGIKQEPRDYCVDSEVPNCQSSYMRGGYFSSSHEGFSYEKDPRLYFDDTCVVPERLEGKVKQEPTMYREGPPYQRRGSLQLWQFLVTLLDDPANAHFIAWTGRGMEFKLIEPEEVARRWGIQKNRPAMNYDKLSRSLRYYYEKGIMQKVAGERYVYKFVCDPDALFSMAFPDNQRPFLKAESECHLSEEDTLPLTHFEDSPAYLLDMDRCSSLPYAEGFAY
The target of test [10] is ELF4 (Homo sapiens, UniProt Q99607 1-663). The procedure, abridged: as §1
ELF4, sequence (Q99607 whole entry): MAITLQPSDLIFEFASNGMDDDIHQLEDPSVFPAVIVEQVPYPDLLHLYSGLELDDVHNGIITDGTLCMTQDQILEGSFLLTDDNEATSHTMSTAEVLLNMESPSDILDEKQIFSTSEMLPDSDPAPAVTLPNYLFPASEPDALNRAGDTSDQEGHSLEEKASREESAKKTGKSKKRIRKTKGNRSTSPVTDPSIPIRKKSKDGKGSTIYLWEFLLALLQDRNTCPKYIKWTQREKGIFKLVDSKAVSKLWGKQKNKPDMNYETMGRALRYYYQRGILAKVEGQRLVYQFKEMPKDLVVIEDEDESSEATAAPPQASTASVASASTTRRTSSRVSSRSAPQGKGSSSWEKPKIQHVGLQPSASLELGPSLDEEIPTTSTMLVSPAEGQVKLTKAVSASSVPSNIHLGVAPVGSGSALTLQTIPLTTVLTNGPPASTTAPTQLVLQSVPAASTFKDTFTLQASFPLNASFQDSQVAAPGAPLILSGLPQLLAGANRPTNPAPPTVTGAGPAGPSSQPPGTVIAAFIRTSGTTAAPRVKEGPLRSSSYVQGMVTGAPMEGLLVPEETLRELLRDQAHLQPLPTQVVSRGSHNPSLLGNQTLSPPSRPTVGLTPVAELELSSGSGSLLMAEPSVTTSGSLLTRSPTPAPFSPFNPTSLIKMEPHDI
In test [11] the target is T6, ELK4 (Homo sapiens, UniProt P28324-2 1-405).
T6 sequence: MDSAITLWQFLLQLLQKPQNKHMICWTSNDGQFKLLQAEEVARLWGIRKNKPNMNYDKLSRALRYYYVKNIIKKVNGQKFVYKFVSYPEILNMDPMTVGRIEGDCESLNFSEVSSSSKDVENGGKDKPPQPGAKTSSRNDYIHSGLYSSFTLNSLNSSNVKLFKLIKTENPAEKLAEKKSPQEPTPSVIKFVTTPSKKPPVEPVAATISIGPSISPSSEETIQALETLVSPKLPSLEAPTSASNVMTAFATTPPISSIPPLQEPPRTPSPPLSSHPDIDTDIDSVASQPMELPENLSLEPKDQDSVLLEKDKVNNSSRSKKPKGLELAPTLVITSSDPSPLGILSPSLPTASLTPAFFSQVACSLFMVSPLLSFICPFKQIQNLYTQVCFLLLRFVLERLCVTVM
The procedure, abridged:
as §1

The target in test [12] is T7, ETV2 (Homo sapiens, UniProt O00321 1-342).
T7 sequence: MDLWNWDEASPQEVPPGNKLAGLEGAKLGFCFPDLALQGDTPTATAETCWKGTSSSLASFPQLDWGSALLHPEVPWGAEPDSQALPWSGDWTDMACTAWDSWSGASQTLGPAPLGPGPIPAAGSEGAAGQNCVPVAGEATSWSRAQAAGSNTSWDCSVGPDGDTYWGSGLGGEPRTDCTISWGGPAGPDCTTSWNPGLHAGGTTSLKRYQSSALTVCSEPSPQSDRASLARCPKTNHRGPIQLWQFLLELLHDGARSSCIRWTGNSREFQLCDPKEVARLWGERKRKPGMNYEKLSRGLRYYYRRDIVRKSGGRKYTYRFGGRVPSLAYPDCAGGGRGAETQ
The procedure, abridged:
as §1

For test [13], the target named is T8, ELF3 (Homo sapiens, UniProt P78545 1-371).
T8 sequence: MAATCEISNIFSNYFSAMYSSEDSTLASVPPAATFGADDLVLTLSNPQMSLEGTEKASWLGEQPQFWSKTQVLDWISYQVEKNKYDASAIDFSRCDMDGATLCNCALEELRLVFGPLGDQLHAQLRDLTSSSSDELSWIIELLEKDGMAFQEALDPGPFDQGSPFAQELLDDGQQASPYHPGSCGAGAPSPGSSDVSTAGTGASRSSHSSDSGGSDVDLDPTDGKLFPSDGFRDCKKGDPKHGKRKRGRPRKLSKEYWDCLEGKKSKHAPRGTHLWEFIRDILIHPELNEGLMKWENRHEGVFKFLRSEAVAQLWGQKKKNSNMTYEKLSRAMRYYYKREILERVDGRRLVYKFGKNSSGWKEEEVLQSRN
The procedure, abridged:
as §1

Test [14] deals with ETV1 (Homo sapiens, UniProt P50549 1-477). The procedure, abridged:
as §1

For test [15], the target named is T9, ETV3L (Homo sapiens, UniProt Q6ZN32 1-361).
T9 sequence: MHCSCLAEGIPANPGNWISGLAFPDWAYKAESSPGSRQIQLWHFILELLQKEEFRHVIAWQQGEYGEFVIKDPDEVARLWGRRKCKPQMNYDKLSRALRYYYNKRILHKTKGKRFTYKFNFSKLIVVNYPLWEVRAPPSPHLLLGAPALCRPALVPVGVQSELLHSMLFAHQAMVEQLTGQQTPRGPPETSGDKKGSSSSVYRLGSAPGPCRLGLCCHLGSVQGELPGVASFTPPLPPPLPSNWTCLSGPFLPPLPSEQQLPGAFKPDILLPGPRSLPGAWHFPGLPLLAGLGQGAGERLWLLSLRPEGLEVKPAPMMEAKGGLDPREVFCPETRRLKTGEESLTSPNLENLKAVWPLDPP
The method, boiled down: as §1

Test [16] deals with T10, ETS2 (Homo sapiens, UniProt P15036 1-469).
T10 sequence: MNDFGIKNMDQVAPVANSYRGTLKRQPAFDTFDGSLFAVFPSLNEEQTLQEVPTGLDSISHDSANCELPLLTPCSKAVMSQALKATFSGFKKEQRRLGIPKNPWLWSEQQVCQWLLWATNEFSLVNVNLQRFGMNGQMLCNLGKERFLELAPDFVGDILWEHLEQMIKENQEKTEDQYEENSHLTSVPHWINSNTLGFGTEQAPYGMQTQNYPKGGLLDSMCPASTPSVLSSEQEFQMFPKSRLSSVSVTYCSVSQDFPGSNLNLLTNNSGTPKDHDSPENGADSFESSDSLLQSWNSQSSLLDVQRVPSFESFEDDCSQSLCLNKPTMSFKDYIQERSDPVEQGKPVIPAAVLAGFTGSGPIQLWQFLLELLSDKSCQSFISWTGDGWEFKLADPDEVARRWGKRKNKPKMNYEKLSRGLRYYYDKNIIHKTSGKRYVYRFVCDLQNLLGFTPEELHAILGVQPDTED
The procedure, abridged:
as §1

In test [17] the target is T11, ETV7 (Homo sapiens, UniProt Q9Y603 1-341).
T11 sequence: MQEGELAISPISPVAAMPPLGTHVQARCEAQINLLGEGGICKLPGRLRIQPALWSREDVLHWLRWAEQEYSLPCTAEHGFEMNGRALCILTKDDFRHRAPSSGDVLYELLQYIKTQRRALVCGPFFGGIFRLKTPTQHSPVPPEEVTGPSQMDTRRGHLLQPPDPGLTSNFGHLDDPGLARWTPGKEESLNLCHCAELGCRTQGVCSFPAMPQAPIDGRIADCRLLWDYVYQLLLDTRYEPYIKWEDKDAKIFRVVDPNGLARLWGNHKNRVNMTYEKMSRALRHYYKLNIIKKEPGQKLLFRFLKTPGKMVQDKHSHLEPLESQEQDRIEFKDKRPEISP
The method, boiled down: as §1

Test [18] addresses T12, ETV3 (Homo sapiens, UniProt P41162-2 1-143).
T12 sequence: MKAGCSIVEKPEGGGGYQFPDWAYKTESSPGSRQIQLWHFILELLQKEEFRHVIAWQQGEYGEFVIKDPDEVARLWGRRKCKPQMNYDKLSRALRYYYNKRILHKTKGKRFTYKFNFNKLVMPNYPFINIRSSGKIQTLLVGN
The procedure, abridged:
as §1

Test [19] concerns the target ETV6 (Homo sapiens, UniProt P41212 1-452). The procedure, abridged: as §1

ETV6, sequence (P41212 whole entry): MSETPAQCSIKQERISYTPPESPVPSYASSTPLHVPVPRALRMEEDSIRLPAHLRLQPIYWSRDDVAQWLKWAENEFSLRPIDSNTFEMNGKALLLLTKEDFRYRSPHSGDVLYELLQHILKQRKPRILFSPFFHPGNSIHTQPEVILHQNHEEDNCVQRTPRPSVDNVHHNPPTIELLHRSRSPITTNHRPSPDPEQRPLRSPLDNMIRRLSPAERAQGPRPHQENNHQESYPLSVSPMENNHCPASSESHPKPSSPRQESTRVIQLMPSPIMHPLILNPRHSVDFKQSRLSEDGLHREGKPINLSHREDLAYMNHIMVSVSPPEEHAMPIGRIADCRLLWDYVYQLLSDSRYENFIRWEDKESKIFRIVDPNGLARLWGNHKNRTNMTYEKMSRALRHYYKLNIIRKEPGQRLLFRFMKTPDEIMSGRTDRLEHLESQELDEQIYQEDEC
SPIB, sequence (Q01892 whole entry): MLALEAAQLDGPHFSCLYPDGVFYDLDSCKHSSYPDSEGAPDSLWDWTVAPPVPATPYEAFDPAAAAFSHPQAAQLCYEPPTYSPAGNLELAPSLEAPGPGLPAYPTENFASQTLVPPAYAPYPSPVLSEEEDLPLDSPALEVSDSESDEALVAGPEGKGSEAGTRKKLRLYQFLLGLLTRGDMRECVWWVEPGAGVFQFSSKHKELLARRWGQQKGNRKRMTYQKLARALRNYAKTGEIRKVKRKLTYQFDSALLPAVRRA
ELF1, sequence (P32519 whole entry): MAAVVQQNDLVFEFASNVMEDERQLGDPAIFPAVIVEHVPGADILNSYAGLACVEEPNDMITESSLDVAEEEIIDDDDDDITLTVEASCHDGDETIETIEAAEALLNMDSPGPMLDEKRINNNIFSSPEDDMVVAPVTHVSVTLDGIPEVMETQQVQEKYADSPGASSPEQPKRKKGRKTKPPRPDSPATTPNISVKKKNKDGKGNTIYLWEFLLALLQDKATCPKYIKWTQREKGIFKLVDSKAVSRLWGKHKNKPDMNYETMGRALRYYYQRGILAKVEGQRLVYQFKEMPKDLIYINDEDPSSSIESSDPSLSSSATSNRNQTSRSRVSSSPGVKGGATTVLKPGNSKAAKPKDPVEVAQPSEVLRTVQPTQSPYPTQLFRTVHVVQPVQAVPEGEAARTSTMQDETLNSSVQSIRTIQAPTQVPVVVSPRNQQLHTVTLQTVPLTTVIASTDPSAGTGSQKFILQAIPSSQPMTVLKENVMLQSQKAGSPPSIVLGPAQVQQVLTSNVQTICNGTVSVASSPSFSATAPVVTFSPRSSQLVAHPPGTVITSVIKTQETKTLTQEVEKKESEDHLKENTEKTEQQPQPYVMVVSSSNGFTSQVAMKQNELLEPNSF
ETV1, sequence (P50549 whole entry): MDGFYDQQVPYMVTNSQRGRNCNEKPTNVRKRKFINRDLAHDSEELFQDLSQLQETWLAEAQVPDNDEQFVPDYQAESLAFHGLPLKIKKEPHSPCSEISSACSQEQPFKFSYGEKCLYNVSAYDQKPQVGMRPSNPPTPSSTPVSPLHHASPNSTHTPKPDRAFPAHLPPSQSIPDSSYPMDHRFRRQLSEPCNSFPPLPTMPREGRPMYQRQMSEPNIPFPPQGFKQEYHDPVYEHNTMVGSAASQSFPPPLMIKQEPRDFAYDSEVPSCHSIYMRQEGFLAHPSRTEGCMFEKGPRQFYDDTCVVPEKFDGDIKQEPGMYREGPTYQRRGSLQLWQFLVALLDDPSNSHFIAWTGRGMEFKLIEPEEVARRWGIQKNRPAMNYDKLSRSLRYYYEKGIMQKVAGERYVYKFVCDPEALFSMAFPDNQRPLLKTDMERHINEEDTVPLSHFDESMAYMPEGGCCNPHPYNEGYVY

Regarding CGCCTG, the binding signal was 1.17 fold enrichment (6-mer frequency, TF over GST control) in [1]; 1.08 fold enrichment (6-mer frequency, TF over GST control) in test [2]; 1.15 fold enrichment (6-mer frequency, TF over GST control) in test [3]; 1.12 fold enrichment (6-mer frequency, TF over GST control) in test [4]; 1.11 fold enrichment (6-mer frequency, TF over GST control) in test [5]; 1.1 fold enrichment (6-mer frequency, TF over GST control) in test [6]. Moreover, the binding signal is 1.07 fold enrichment (6-mer frequency, TF over GST control) in test [7]; 1.08 fold enrichment (6-mer frequency, TF over GST control) in test [8]; 1.18 fold enrichment (6-mer frequency, TF over GST control) in test [9]; 1.05 fold enrichment (6-mer frequency, TF over GST control) in [10]; 1.17 fold enrichment (6-mer frequency, TF over GST control) in test [11]; 1.01 fold enrichment (6-mer frequency, TF over GST control) in test [12]. For the same sequence, the binding signal in test [13] is 1.19 fold enrichment (6-mer frequency, TF over GST control); in test [14], 1.09 fold enrichment (6-mer frequency, TF over GST control); in test [15], 1.1 fold enrichment (6-mer frequency, TF over GST control); in [16] it was 1.12 fold enrichment (6-mer frequency, TF over GST control); in test [17], 1.01 fold enrichment (6-mer frequency, TF over GST control); in [18], 1.06 fold enrichment (6-mer frequency, TF over GST control). The binding signal in test [19] was 1.14 fold enrichment (6-mer frequency, TF over GST control).
